Results published in PubChem BioAssay (Tox21).
Where “and” joins values, the source holds several entries; their conditions need not be identical. Equal entries are not always repeated. Results filed as inconclusive are left out. A call without a number means that no potency is given here. The source holds several records for some structures; these can differ, active in one and inactive in another. Calls of active or inactive are those of the source. Calls come from the whole dose curve; as a rule, active = well fitted inhibition curve with a large enough effect in the repeat runs; inconclusive = weak or mixed curves; inactive = no such curve, though single readings can be large or run the other way.

Assay: qHTS assay to identify small molecule antagonists of the estrogen related receptor (ERR) signaling pathway from Tox21 library (AID 1224848); note: nearly all actives have a fitted effect of over 50% in size
Settings: ERR reporter cell line, luciferase antagonist mode, 18 h; series mostly up to 92.4 µM
Text: U.S. Tox21 Program National Center for Advancing Translational Sciences [NCATS] NIH Chemical Genomics Center [NCGC] U.S. Environmental Protection Agency [EPA] National Institutes of Environmental Health Sciences [NIEHS] National Toxicology Program [NTP] U.S. Food and Drug Administration [FDA] Tox21 Assay Overview: Estrogen related receptors (ERRs), the first orphan nuclear receptors discovered, play an important role in the control of cellular energy metabolism. ERRs are required for high-energy production in response to the environmental challenges. ERR-alpha was also identified as an adverse marker for breast cancer progression; ERR-alpha-positive tumors have a poor prognosis. To screen and to identify environmental compounds that perturb the ERR signaling pathways could provide valuable information for potential therapeutic or preventive measures in the treatment of metabolic disease. For identifying ERR antagonists, ERR cell line (provided by NTP) has been used to screen Tox21 10K library.
Tox21 Assay Protocol Summary: The ERR cells were dispensed at 2,000 cells/5 ul/well in 1536-well white plates using a Multidrop dispenser. After the assay plates were incubated at a 37 C/5% CO2 incubator for 6 hours, 23 nL of compounds dissolved in DMSO, positive and negative controls or DMSO only was transferred to the assay plate by a pin tool. The plates were incubated at 37 C for 18 hours. 4 ul/well of One-Glo reagent was added into the assay plates using a Flying Reagent Dispenser. After 30-minute incubation at room temperature, the luminescence intensity in the plates was measured using a ViewLux plate reader.
Potency is the fitted concentration of half-maximal effect.

Structure (SMILES)	Potency
Nc1c(N=Nc2ccc(-c3ccc(N=Nc4cc(S(=O)(=O)O)c5ccccc5c4N)cc3)cc2)cc(S(=O)(=O)O)c2ccccc12	24.3 µM (active)
CN(C)CCOC(C)(c1ccccc1)c1ccccn1 (stereo not drawn)	inactive
Cc1cccc(C)c1	inactive
CCCCCCc1ccc(O)cc1O	inactive
CN1CCc2cccc3c2[C@H]1Cc1ccc(O)c(O)c1-3	24.6 µM (active) and 18.1 µM (active)
C1CCC(C(CC2CCCCN2)C2CCCCC2)CC1 (stereo not drawn)	29.8 µM (active)
CCCCNC(=O)NS(=O)(=O)c1ccc(C)cc1	inactive
COc1ccc2c(c1)c(CC(=O)O)c(C)n2C(=O)c1ccc(Cl)cc1	30.8 µM (active) and inactive
CS(=O)(=O)OCCCCOS(C)(=O)=O	inactive
Cc1ncc([N+](=O)[O-])n1C	inactive
CN[C@H]1CC[C@@H](c2ccc(Cl)c(Cl)c2)c2ccccc21	26.6 µM (active)
CC(C)C(=O)Nc1ccc([N+](=O)[O-])c(C(F)(F)F)c1	25 µM (active) and 27.3 µM (active) and 13.3 µM (active)
Nc1c2c(nc3ccccc13)CCCC2	61.1 µM (active) and 54.5 µM (active) and inactive
O=C(Nc1ncc([N+](=O)[O-])s1)c1cccs1	inactive
Cc1ncc([N+](=O)[O-])n1CCO	inactive
CN(C)C(=O)Nc1ccc(Cl)c(Cl)c1	inactive
CC(C)NCC(O)c1ccc(O)c(O)c1 (stereo not drawn)	inactive

Structure (SMILES)	Potency
COc1ccc(C(Cl)=C(c2ccc(OC)cc2)c2ccc(OC)cc2)cc1	21.6 µM (active) and 27.3 µM (active) and 26.6 µM (active)
CCCCCCCCCCCCCCCC[N+](C)(C)Cc1ccccc1	11.2 µM (active) and 11.1 µM (active) and 11.9 µM (active)
CC1(C)O[C@@H]2C[C@H]3[C@@H]4CCC5=CC(=O)C=C[C@]5(C)[C@@]4(F)[C@@H](O)C[C@]3(C)[C@]2(C(=O)CO)O1	inactive
C1=CC2C3C=CC(C3)C2C1 (stereo not drawn)	inactive
CCCCC1(COC(=O)CCC(=O)O)C(=O)N(c2ccccc2)N(c2ccccc2)C1=O	inactive
NS(=O)(=O)c1cc2c(cc1Cl)NCNS2(=O)=O	inactive
CCN(CC)C(=O)c1cccc(C)c1	inactive
O=S1(=O)OC(c2ccc(O)cc2)(c2ccc(O)cc2)c2ccccc21	inactive
CN(C)C(=S)SC(=S)N(C)C	886 nM (active) and 1.09 µM (active) and 1.19 µM (active)
CCN(Cc1c(F)cccc1Cl)c1c([N+](=O)[O-])cc(C(F)(F)F)cc1[N+](=O)[O-]	61.1 µM (active)
O=c1[nH]cnc2c1ncn2[C@H]1CC[C@@H](CO)O1	inactive
CCOc1ccc(NC(C)=O)cc1	inactive
Cn1c(=O)c2c(ncn2C)n(C)c1=O	61.9 µM (active) and inactive
O=CC(=O)c1ccccc1	inactive
COc1ccc2cc(S(=O)(=O)N[C@H](CC(=O)N[C@H](Cc3ccc(CN4[C@H](C)CCC[C@@H]4C)cc3)C(=O)N(C)C(C)C)c3ccc4c(c3)OCO4)ccc2c1	25.8 µM (active)
Nc1ccc(O)c([N+](=O)[O-])c1	inactive
